Measurements as given in PubChem BioAssay AID651718 (The Scripps Research Institute Molecular Screening Center, 2012).
Out of some 360,000 compounds screened, about 2,700 (0.75%) were called active. The entries come from a sample that favours actives as a whole. Unmarked numbers belong to inactive results. No stated cut-off is given here; in the data, active means inhibition above about 4.5%; inactive means the rest.

system: Methionine sulfoxide reductase A (Bos taurus); assay: bovine MsrA enzyme inhibitors, primary screen, biochemical, absorbance, HTS (AID 651718); conditions: purified bovine MsrA, absorbance read-out; at 15.5 µM; stronger effect = higher value;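 further: 0% = vehicle wells with enzyme and 100% = reference inhibitor wells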

Row | SMILES | inhibition
1 | CC(C=Cc1ccccc1)=NNS(=O)(=O)c1ccc([N+](=O)[O-])cc1 | 0.99%
2 | COc1ccccc1Cc1c(-c2ccc(F)cc2)nc2ccc(C)cn12 | -0.14%
3 | CN(Cc1ccccc1)C(=O)[C@@H]1CCCN1C(=O)[C@@H]1CCCN1C(=O)c1c(F)cccc1F | 1.12%
4 | C[N+](C)(C)CCOP(=O)([O-])OC[C@H](O)CO | 0.34%
5 | COC(=O)C1=C(C)N(Cc2cccc(C(F)(F)F)c2)C(=NCc2cccc(C(F)(F)F)c2)NC1c1ccccc1C(F)(F)F (stereo not drawn) | -1.33%
6 | CC(C)=C1SC(N2CCN(c3ccc(C)c(Cl)c3)CC2)=NC1=O | -1.4%
7 | CCc1nc2ccc(C(=O)N3CCN(c4cccc(Cl)c4)CC3)cc2nc1CC | 0.35%
8 | Clc1cc(-c2ccc(/C=N/n3cnnc3)o2)ccc1Br | 0.91%
9 | NC(=O)CSc1nnc(NC(=O)c2ccc(Br)o2)s1 | 4.64% (active)
10 | COc1ccc(/C=N/n2nnnc2N)cc1OC | 4.82% (active)
11 | CCOc1ccc2ccccc2c1/C=N/NC(=O)c1c(C)cc(C)[nH]c1=O | 2.01%
12 | O=C1CN(C(=O)COc2c(Cl)cccc2Cl)c2ccccc2N1 | -0.91%
13 | Nc1nc2c(ncn2[C@@H]2O[C@H](C(=O)N[C@H](Cc3ccccc3)C(=O)NCC3CCCCC3)[C@@H](O)[C@H]2O)c(=O)[nH]1 | 0.66%
14 | CN(c1ccccc1)S(=O)(=O)c1ccc2[nH]c(=O)[nH]c2c1 | 14.1% (active)
15 | COc1cccc2[nH]c(C(=O)NCCc3ccccc3)cc12 | -0.25%
16 | O=C(COC(=O)COc1cc(Cl)c(Cl)cc1Cl)NC1CC1 | 3.33%
17 | CC(C)OCCCNC(=O)CNC(=O)c1cccs1 | 0.37%
18 | Cc1ccc(C(=O)N2CCCc3ccccc32)c(Cl)c1 | -0.31%
19 | Cc1cc(C(=O)N/N=C/c2ccc(N3CCOCC3)cc2)c(C)o1 | 5.02% (active)
20 | COC(=O)C(C(=O)OC)c1ccccc1NS(=O)(=O)c1cccc2ccccc12 | -0.65%

Row | SMILES | inhibition
21 | CNC(=O)/C(=C\C=C\c1ccccc1)NC(=O)c1ccc([N+](=O)[O-])cc1 | 5.69% (active)
22 | C[C@H]1[C@H](c2ccccc2)Oc2cc(Br)ccc2S(=O)(=O)N1Cc1cccc(F)c1 | -0.62%
23 | CCOC(=O)N1CCN(C(=O)CSc2nc(C)nc3c2c(=O)n(C)c(=O)n3C)CC1 | -1.46%
24 | C[C@H](O)[C@@H]1CN2CCc3ccc(-c4ccc5c(c4)OCO5)cc3[C@@H]2C[C@@H]1N(C)C(=O)C1CCCCC1 | -0.49%
25 | Cc1ccccc1N/N=C/c1ccc(N2CCOCC2)cc1 | 1.63%
26 | Cc1ccc(C(=O)N/N=C/c2sc(=O)n(Cc3cccc(C(=O)O)c3)c2Cl)cc1 | 6.02% (active)
27 | CC1(C(=O)NS(=O)(=O)c2cccc(OC(F)F)c2)CCN1C(=O)C1CC1 (stereo not drawn) | 0.29%
28 | CC1CC(c2ccccc2)n2nc(NC(=O)c3cccs3)nc2N1 (stereo not drawn) | -0.81%
29 | COc1ccccc1-c1cnn2c(N3CCOCC3)cc(C)nc12 | 1.96%
30 | CC(C)Oc1c(Br)cc(Br)cc1/C=N/NC(N)=S | 6.79% (active)
31 | O=Cc1cn(-c2ccccc2)nc1-c1ccccn1 | 9.1% (active)
32 | Cc1c(C(=O)OC(C)C)sc(NC(=O)c2cccnc2)c1C#N | 0.08%
33 | CCCOc1ccc(/C(O)=C2/C(=O)C(=O)N(CCN(C)C)C2c2ccc(OC)c(OC)c2)cc1 (stereo not drawn) | 1.66%
34 | O=C(NCCc1nnc2ccc(SCC(=O)N3CCOCC3)nn12)c1ccccc1 | -0.18%
35 | COc1ccc(-c2ccc3c(n2)CCCN3S(=O)(=O)c2ccc(C)cc2)cc1 | 1.35%
36 | CSc1ccc(/C=C2\NC(=O)NC2=O)cc1 | 7.41% (active)
37 | O=C(C(=O)N1CCC(CNC(=O)c2cccnc2Cl)CC1)c1cccs1 | 0.64%
38 | COc1ccccc1/C=C1\SC(=O)N(CCC(=O)N(C)C2CCS(=O)(=O)C2)C1=O (stereo not drawn) | 1.66%
39 | Cc1ccc(S(=O)(=O)c2c(N)n(C)c3nc4ccccc4nc23)cc1 | 4.64% (active)
40 | COc1ccc(NC(=O)NNC(=O)COc2cc(C)c(Cl)c(C)c2)c(OC)c1 | -0.36%

Row | SMILES | inhibition
41 | O=C(N[C@H](Cc1ccccc1)C(=O)N1CCCN(Cc2cccs2)CC1)[C@H]1O[C@@H](n2ccc(=O)[nH]c2=O)[C@H](O)[C@@H]1O | 0.08%
42 | O=[N+]([O-])c1ccccc1Nc1ccc(O)cc1 | 2.41%
43 | CCOc1ccccc1/C=N/NC(=O)CNC(=O)COc1ccccc1 | 0.86%
44 | O=C(OCc1cc2ccccc2[nH]c1=O)c1cccnc1 | -0.22%
45 | Cn1nnnc1SCC(=O)Nc1sccc1C(N)=O | 0.13%
46 | CC1CCCCN1S(=O)(=O)c1ccc(S(=O)(=O)N(CC(=O)Nc2ccccc2)Cc2cccs2)cc1 (stereo not drawn) | -0.63%
47 | OC(c1ccccc1)(c1ccccc1)C1CCN(CCCOc2ccc(-c3ccsc3)cc2)CC1 | 0.25%
48 | Oc1cccc(CCc2ccccn2)c1 | -1%
49 | CCC(=O)c1ccc(OC(=O)/C=C/c2cc(OC)c(OC)c(OC)c2)cc1 | 1.16%
50 | O=C(COC(=O)/C=C/c1cn(-c2ccccc2)nc1-c1cccnc1)Nc1ccc(Cl)cc1Cl | 0.05%
51 | Cc1cc(C(=O)NNC(=S)NC(C)c2ccccc2)cs1 (stereo not drawn) | 0.13%
52 | COc1ccc(/C=C(\C#N)C(=O)ONC2=NCCCCC2)cc1 | 1.44%
53 | CSc1nc2c(c(=O)[nH]1)C(c1cccc(Cl)c1Cl)CC(=O)N2 (stereo not drawn) | -1.13%
54 | CN(C)C(=O)N1CCN(C(=O)[C@@H](Cc2ccccc2)NC(=O)[C@H]2O[C@@H](n3ccc(N)nc3=O)[C@H](O)[C@@H]2O)CC1 | 0.17%
55 | Cc1cc(C)nc(S/C=C/C(=O)c2ccccc2)n1 | 5.17% (active)
56 | COc1ccc(S(=O)(=O)N2CCOCC2)cc1NC(=O)CSc1nnc(NC2CC2)s1 | 1.12%
57 | O=C(CNC(=O)C1COc2ccccc2O1)N/N=C/c1cc(Br)c(O)c(Br)c1 (stereo not drawn) | 4.96% (active)
58 | CCN(CC)c1ccc(/C=N/NC(=O)CNC(=O)c2cccnc2)cc1 | 4.63% (active)
